Laboratory results reported in PubChem BioAssay.
Activity calls are given as the source filed them.

Legend:
Albumin (Bos taurus) = Albumin (Bos taurus) (UniProt P02769); assay: bovine serum albumin binders on microarray, profiling panel, artefact control for SMM control protein annotation, biochemical, small-molecule microarray, Alexa647 label, 635/667 nm fluorescence (AID 1118); conditions: BSA-A647 binding, fluorescence 635 nm, higher = more signal;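 note: score merges 667 nm emission intensity and signal-to-noise per printed compound spot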
[1] = small-molecule microarray binders of probe aXIP, primary screen, biochemical, NeuroSMM set, 635/667 nm fluorescence (AID 1119); conditions: higher = more signal, called active from +8 up or from −8 down;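 note: probe is the protein aXip251-270 applied at 1 µg/mL to compound-printed slides; binding of probe to printed compounds measured as 667 nm fluorescence plus signal to noise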
[2] = small-molecule binders of probe aNOTCH3, primary screen, biochemical, small-molecule microarray, 635/667 nm fluorescence (AID 1120); conditions: higher = more signal;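 note: probe is a biotin-tagged antibody raised against NOTCH3 rather than NOTCH3 protein; score merges spot fluorescence near 667 nm with spot signal to noise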
[3] = small-molecule binders of probe aNOTCH2, primary screen, biochemical, small-molecule microarray, 635/667 nm fluorescence (AID 1121); conditions: higher = more signal;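 note: score merges feature fluorescence read at 667 nm with its signal to noise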
[4] = target: Carbonic anhydrase 2 (Homo sapiens) (UniProt P00918); assay: CAII small-molecule binders, profiling panel, biochemical, small-molecule microarray, Alexa647-labelled CAII (AID 1122); conditions: CAII-A647 binding fluorescence, higher = more signal
[5] = COS7 lysate on small-molecule microarray, probe aHis, 635 nm (AID 1123); conditions: COS7 cell lysate, fluorescence, higher = more signal;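 note: z-score combines 667nm fluorescence intensity with signal-to-noise per printed compound spot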
[6] = compound binding in COS7 lysate, probe aLAP1, primary screen, cell lysate, small-molecule microarray (AID 1124); conditions: probe aLAP1, fluorescence, higher = more signal;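 note: lysate comes from COS7 cells expressing LAP1 and is applied at 0.3 µg/mL; score merges spot fluorescence near 667 nm with signal-to-noise over triplicate slides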
Sam68 (KHDRBS1) = assay: Sam68 small-molecule binders, primary screen, biochemical, small-molecule microarray, 635 nm fluorescence (AID 1125); conditions: small-molecule microarray binding, higher = more signal;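 note: score merges 667 nm channel intensity with signal to noise over triplicate slides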
[7] = tested on: Chordin-like protein 2 (CHRDL2); assay: CHRDL2 small-molecule binders, primary screen, biochemical, small-molecule microarray, 635 nm fluorescence (AID 1126); conditions: small-molecule microarray binding, fluorescence 635 nm; higher = more signal;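 note: printed compound slides probed with Chrdl2 protein at 4 µg/mL for 1 h at 4 C; score merges 667 nm emission intensity with signal to noise over three replicate slides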
[8] = target: Concanavalin-A (Canavalia ensiformis) (UniProt P02866); assay: ConA small-molecule binders, primary screen, artefact control for SMM control protein annotation, biochemical, small-molecule microarray, Alexa647 label, 635 nm (AID 1127); conditions: ConA-A647 binding fluorescence, higher = more signal;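 note: z combines 667 nm emission intensity with signal-to-noise across three replicate slides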
[9] = anti-His antibody binders, primary screen, artefact control for SMM control protein annotation, biochemical, small-molecule microarray, 635 nm fluorescence (AID 1128); conditions: anti-His Alexa647 antibody binding, higher = more signal;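 note: score merges feature fluorescence with signal-to-noise for each printed compound spot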
[10] = tested on: Human papillomavirus type 1a E7 protein (residues 1-88); assay: HPV1a E7 small-molecule binders, primary screen, biochemical, small-molecule microarray, residues 1-88, 635 nm (AID 1129); conditions: small-molecule microarray binding, fluorescence 635 nm; higher = more signal
[11] = target: Focal adhesion kinase 1 (Homo sapiens) (UniProt Q05397); assay: small-molecule microarray binders of FAK, primary screen, biochemical, 635/667 nm fluorescence, BSA, DTT (AID 1130); conditions: PTK2 binding, 635 nm fluorescence, higher = more signal;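 note: composite of spot emission at 667 nm and signal to noise over triplicate slides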
[12] = tested on: Fibrinogen (Alexa647-labelled); assay: fibrinogen binders on compound microarrays, profiling panel, artefact control for SMM control-protein annotation, biochemical, small-molecule microarray, 635/667 nm fluorescence (AID 1131); conditions: fibrinogen-A647 binding fluorescence, higher = more signal;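 note: z-score merges 667 nm fluorescence with per-spot signal-to-noise over triplicate slides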
[13] = target: Follistatin (Homo sapiens) (UniProt P19883); assay: follistatin binders on small-molecule microarrays, primary screen, biochemical, small-molecule microarray, 635/667 nm fluorescence (AID 1132); conditions: FST binding, 635 nm fluorescence, higher = more signal
[14] = target: Fibroblast growth factor 2 (Homo sapiens) (UniProt P09038); assay: FGF2 binders on small-molecule microarrays, primary screen, biochemical, small-molecule microarray, 635/667 nm fluorescence (AID 1133); conditions: small-molecule microarray binding, FGF2, fluorescence 635/667; higher = more signal
[15] = mitochondrial membrane potential change in A549 cells, profiling panel, cell-based, JC-1 fluorescence, basal, 24 h, 100 nL (AID 1138); conditions: higher = more signal;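 note: A549 lung adenocarcinoma cells under basal conditions with no added stimulus; test concentration not given here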
Lefty1 = Lefty1 binders on small-molecule microarrays, primary screen, biochemical, small-molecule microarray, 635/667 nm fluorescence (AID 1139); conditions: small-molecule microarray binding, fluorescence 635/667; higher = more signal
[16] = tested on: wheat germ agglutinin (Triticum aestivum), Alexa647-labelled; assay: wheat germ agglutinin binders on compound microarrays, profiling panel, artefact control for SMM control-protein annotation, biochemical, small-molecule microarray, 635/667 nm fluorescence (AID 1140); conditions: WGA-A647 binding, 635 nm fluorescence, higher = more signal;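 note: score merges 667 nm feature emission with signal to noise over triplicate slides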
[17] = target: Luciferin 4-monooxygenase (Photinus pyralis) (UniProt P08659); assay: firefly luciferase enzyme inhibitors, primary screen, biochemical, luminescence, purified enzyme, 2006 set (AID 1141); conditions: SteadyGlo luminescence, 30 min, higher = more signal, called active from +8 up or from −8 down;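 note: cell-free assay with purified firefly luciferase at 100 ng per well in PBS; test concentration not given here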
Chain of Luciferin 4-monooxygenase (Photinus pyralis) (P08659 whole entry, looked up): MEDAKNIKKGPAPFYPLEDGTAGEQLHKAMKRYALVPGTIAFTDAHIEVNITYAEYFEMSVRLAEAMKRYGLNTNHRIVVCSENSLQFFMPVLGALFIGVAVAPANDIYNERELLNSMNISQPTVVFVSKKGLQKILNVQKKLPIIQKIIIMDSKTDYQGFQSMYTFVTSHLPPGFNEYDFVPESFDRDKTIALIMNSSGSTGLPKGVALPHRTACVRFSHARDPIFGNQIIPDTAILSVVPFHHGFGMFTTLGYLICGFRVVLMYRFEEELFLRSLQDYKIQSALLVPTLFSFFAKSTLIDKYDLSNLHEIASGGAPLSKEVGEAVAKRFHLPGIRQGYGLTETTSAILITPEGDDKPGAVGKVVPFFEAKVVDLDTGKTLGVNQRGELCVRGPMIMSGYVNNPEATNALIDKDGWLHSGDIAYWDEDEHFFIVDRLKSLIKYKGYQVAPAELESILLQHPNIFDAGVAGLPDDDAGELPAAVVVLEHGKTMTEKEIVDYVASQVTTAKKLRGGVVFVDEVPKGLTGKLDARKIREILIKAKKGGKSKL

Chain of Focal adhesion kinase 1 (Homo sapiens) (Q05397 whole entry, looked up): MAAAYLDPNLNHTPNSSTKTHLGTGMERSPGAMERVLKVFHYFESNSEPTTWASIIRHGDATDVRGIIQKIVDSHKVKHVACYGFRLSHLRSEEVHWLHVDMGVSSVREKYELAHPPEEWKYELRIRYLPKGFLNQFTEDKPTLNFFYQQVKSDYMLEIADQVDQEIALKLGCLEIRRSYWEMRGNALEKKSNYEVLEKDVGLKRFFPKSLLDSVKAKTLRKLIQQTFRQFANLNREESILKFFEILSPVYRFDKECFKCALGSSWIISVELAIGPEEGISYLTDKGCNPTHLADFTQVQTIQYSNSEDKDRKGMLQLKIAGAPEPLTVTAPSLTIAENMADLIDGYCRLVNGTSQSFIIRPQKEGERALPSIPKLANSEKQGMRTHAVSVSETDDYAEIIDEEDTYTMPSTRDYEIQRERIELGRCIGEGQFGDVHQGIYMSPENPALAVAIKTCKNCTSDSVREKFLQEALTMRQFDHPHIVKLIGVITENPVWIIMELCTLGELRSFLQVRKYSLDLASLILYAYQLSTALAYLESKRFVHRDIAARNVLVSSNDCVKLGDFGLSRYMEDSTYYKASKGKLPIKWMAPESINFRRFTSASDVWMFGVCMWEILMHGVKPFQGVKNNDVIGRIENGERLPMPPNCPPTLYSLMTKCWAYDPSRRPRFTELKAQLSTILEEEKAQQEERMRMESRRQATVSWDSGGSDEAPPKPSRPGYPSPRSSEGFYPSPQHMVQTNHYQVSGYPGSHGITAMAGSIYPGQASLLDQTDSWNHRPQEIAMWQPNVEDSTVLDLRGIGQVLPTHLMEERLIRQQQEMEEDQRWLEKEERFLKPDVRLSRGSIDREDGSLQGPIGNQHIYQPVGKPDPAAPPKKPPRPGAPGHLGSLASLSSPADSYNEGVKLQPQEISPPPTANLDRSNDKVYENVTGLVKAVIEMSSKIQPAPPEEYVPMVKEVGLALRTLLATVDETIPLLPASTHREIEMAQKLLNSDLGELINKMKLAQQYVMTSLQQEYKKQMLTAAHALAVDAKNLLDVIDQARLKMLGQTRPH
Chain of Concanavalin-A (Canavalia ensiformis) (P02866 whole entry, looked up): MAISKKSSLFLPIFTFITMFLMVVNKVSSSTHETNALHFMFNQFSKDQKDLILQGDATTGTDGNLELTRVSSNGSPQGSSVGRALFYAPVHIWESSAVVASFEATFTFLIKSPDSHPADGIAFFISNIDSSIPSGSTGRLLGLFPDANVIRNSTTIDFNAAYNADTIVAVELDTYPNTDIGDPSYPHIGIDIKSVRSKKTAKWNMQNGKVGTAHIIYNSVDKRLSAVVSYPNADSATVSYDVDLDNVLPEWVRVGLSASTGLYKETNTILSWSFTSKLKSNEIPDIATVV
Chain of Fibroblast growth factor 2 (Homo sapiens) (P09038 whole entry, looked up): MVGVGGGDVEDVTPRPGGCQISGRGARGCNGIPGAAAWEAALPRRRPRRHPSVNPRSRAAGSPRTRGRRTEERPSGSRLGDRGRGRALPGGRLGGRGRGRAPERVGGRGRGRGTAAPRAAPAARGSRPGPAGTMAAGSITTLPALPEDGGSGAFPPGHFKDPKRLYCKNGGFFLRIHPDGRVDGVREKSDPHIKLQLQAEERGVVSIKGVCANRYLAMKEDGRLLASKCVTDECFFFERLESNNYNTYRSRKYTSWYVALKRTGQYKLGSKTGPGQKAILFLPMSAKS
Chain of Follistatin (Homo sapiens) (P19883 whole entry, looked up): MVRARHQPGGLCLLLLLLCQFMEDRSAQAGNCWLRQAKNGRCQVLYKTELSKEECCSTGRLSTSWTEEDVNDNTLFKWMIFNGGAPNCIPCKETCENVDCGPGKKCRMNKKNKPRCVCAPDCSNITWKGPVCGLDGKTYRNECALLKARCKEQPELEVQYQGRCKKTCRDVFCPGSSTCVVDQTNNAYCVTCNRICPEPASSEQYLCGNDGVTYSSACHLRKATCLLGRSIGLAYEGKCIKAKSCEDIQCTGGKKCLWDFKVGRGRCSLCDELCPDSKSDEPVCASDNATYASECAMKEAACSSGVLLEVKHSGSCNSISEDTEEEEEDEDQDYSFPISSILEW
Chain of Albumin (Bos taurus) (P02769 whole entry, looked up): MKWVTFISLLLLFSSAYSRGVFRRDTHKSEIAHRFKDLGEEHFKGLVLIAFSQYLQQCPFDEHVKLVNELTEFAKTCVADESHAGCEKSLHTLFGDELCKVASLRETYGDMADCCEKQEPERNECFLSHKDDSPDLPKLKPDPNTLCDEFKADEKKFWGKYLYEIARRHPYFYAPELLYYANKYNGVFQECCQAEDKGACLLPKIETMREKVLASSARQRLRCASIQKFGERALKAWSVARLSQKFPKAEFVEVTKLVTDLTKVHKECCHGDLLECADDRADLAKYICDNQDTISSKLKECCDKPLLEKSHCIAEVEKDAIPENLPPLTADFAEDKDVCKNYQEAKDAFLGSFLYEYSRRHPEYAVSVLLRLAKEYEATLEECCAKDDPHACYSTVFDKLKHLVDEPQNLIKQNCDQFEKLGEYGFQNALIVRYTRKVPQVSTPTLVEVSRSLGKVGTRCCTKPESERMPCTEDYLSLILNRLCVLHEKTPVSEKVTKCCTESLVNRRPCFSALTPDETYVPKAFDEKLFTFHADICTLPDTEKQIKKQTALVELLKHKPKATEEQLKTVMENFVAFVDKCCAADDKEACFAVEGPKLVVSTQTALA

Row | SMILES | composite z-score (Albumin (Bos taurus)) | composite Z-score [1] | composite z-score [2] | composite z-score [3] | composite z-score [4] | composite z-score [5] | composite z-score [6] | composite z-score (Sam68 (KHDRBS1)) | composite z-score [7] | composite z-score [8] | composite z-score [9] | composite z-score [10] | composite z-score [11] | composite z-score [12] | composite z-score [13] | composite z-score [14] | z-score [15] | composite z-score (Lefty1) | composite z-score [16] | z-score [17]
1 | CCCNC(=O)[C@@H]1c2ccccc2C(=O)N(Cc2ccccc2Cl)[C@H]1c1ccc(CO)cc1 | 0.414 | -0.231 (inactive) | -0.0794 | -0.0631 | 0.585 | 1.86 | 0.779 | 1.3 | 0.36 | 1.13 | 2.58 | 1.19 | 0.497 | 0.691 | 1.36 | 1.3 | 3.16 | 1.1 | 1.09 | -1.54 (inactive)
2 | C=CC[C@@H]1C=C[C@H](ON=C2c3cc(OC)ccc3O[C@H](c3cccc(OC)c3)[C@H]2O)[C@@H](CO)O1 | 0.764 | 0.196 (inactive) | -0.253 | -0.0956 | 0.427 | 0.425 | 0.266 | -0.194 | 0.105 | -0.302 | -0.738 | -0.133 | 0.374 | 0.352 | -0.0389 | 0.369 | -0.102 | 0.873 | 0.499 | -0.101 (inactive)
3 | C[C@H]1Cc2c(-c3ccccc3)nc3c(c2CO1)CN(CCOc1ccccc1)CC3 | 0.68 | -0.2 (inactive) | 0.0667 | -0.112 | 0.352 | 0.71 | 0.292 | 1.3 | 0.521 | 0.993 | 1.08 | 0.576 | 0.269 | 0.728 | 1.09 | 1.08 | 3.24 | 1.11 | 0.253 | -1.41 (inactive)
4 | CCOC(=O)NN=C1C[C@@H](O)[C@@H](O)[C@@H]2[C@@H]3C(=O)N(C4CCCCC4)C(=O)[C@@H]3CC[C@H]12 | 0.801 | -0.0662 (inactive) | 0.0242 | -0.037 | -0.0418 | 0.387 | 0.16 | 0.458 | 0.0341 | 0.357 | 0.0946 | 0.832 | 0.25 | 0.657 | 0.061 | 0.0615 | -1.13 | 0.78 | 0.395 | 0.63 (inactive)
5 | CCOC(=O)[C@H](Cc1ccccc1)NC(=O)CCC1CC(OC(=O)NCc2ccc3c(c2)OCO3)CC2(CCCC(COC(=O)NCC3CCCCC3)O2)O1 (stereo not given in full) | 0.276 | 0.236 (inactive) | 0.0525 | -0.0891 | 0.579 | 0.575 | -0.243 | 1.3 | 0.799 | 1.06 | 0.273 | 1.18 | 0.188 | 0.91 | 0.904 | 0.48 | 0.491 | 0.876 | 0.206 | 0.986 (inactive)
6 | C[C@@H]1C=CCC(=O)OC[C@H](C)C(=O)OC[C@H]2O[C@H]1C=C[C@H]2O | 0.411 | -0.18 (inactive) | 0.2 | -0.0795 | 0.116 | 0.544 | 0.0137 | 0.0768 | 0.458 | 0.227 | -0.31 | -0.307 | -0.174 | 0.303 | 0.208 | 0.577 | 0.328 | 0.781 | 0.59 | -1.1 (inactive)
7 | O=C1[C@H]2[C@H]3[C@H](O)[C@H](O)CC(=NO[C@@H]4O[C@H](CO)[C@@H](O)[C@H](O)[C@H]4O)[C@H]3CC[C@H]2C(=O)N1Cc1ccccc1 | -0.258 | -0.304 (inactive) | 0.0145 | -0.127 | -0.457 | 0.904 | 0.0052 | 1.32 | -0.564 | 0.0723 | 0.0948 | 0.768 | 0.0406 | -0.187 | -0.179 | 0.389 | -0.252 | 0.358 | -0.0816 | 0.589 (inactive)
8 | CCN1C(=O)[C@H]2[C@H]3[C@H](O)[C@H](O)CC(=NOCc4ccccc4)[C@@H]3CC[C@H]2C1=O | -0.0633 | 1.92 (inactive) | 0.302 | -0.186 | 0.0453 | 0.37 | 1.74 | 0.598 | 0.589 | 0.7 | 0.119 | 0.65 | -0.0096 | 0.306 | 0.276 | 0.232 | 1.89 | 0.538 | 0.0953 | -1.23 (inactive)
9 | CCCCC(=C=CC[C@H](O)c1ccccc1OCCO)C[C@H](O)COCc1ccccc1 | 0.355 | 2.26 (inactive) | -0.0362 | -0.147 | 0.669 | 0.0513 | 1.27 | -0.0664 | -0.632 | 0.874 | -1.29 | -0.138 | 0.329 | -0.256 | 0.103 | 0.189 | 0.544 | -0.0107 | -0.142 | -0.676 (inactive)
10 | CCCNC(=O)[C@@H]1c2ccccc2C(=O)N(c2ccc(C)cn2)[C@H]1c1ccc(CO)cc1 | 0.206 | -0.207 (inactive) | -0.305 | -0.109 | 0.769 | -0.018 | -0.514 | -0.646 | -0.382 | -0.984 | 0.63 | -0.38 | 0.14 | -0.367 | 0.316 | 0.398 | -0.307 | -0.981 | -0.273 | 0.544 (inactive)
11 | CCOC(=O)C1=CCC(c2cc3ccccc3[nH]2)NC1 (stereo not given) | 0.653 | 0.0894 (inactive) | 0.173 | 0.069 | 0.63 | 1.7 | 0.944 | 0.689 | 0.215 | -0.668 | 0.693 | 1.13 | 1.22 | -0.288 | 1.12 | -0.356 | 0.642 | -0.439 | 1.06 | -3.19 (inactive)
12 | [N-]=[N+]=NCc1ccccc1C[C@]1(C(=O)NCc2ccccc2)N=C(c2ccc(OCCCO)cc2)O[C@H]1c1ccccc1N=[N+]=[N-] | 0.841 | 0.187 (inactive) | 0.531 | -0.098 | 0.476 | 1.91 | 0.317 | 1.09 | -0.38 | 0.822 | 1.99 | 1.17 | 1.54 | 0.967 | 0.931 | 1.49 | -0.711 | -0.875 | 0.285 | -4.08 (inactive)
13 | COCCOC(=O)N1C(=O)[C@@]2(c3cc(C#CCNC(N)=O)ccc31)[C@H](c1ccccc1OCCO)N1[C@H](c3ccccc3)[C@H](c3ccccc3)OC(=O)[C@H]1[C@@H]2C(=O)N1CCN(c2ncccn2)CC1 | 0.583 | 0.339 (inactive) | 0.169 | -0.0028 | 0.537 | 1.92 | 0.579 | 1.32 | -0.119 | 1.06 | 1.94 | 0.74 | 0.491 | 0.714 | 0.705 | 1.55 | -1.08 | 0.296 | 0.727 | -1.9 (inactive)
14 | COc1ccc(O[C@H]2C=C[C@@H](c3ccccc3)O[C@@H]2COC(=O)CCC(C)=NOC(C)CN2CCCCc3nc(C)c(C)cc32)cc1 (stereo not given in full) | -0.485 | 0.105 (inactive) | -0.0918 | -0.179 | 0.456 | 0.121 | -0.312 | -0.433 | -0.101 | -0.929 | 4.16 | -0.303 | 0.214 | -0.78 | 0.0731 | -0.442 | 0.752 | -0.214 | 0.878 | 0.731 (inactive)
15 | CCOc1ccc(N2C(=O)/C(=C/C=C/c3ccccc3OC)S(=O)(=O)C2c2cccc([N+](=O)[O-])c2)cc1 (stereo not given) | 0.382 | -0.327 (inactive) | 0.0762 | -0.0793 | -0.138 | 0.13 | 0.32 | -0.319 | 0.198 | 0.133 | -0.359 | 0.339 | 0.0604 | 0.441 | 0.475 | 0.235 | 2.31 | 0.23 | 0.432 | -0.889 (inactive)
16 | COC(=O)c1c(CC[C@@H](CO)NC(=O)N[C@H](Cc2ccccc2)Cn2cc(-c3ccccc3N)nn2)oc(C(C)=O)c1C(=O)OC | 0.484 | -0.202 (inactive) | 0.237 | 0.115 | 0.0874 | 1.31 | 0.481 | 0.938 | 0.509 | -0.0831 | 1.35 | 1.17 | -0.422 | 0.323 | 0.629 | 0.237 | 0.34 | 0.348 | 1.14 | -0.197 (inactive)
